Screening data from PubChem BioAssay.
Shown is part of a subset that was picked to be rich in hits.
HIV RNase H inh-1: HIV-1 RT RNase H inhibitors, primary screen, biochemical, fluorescence; AID 565, 2006; Gag-Pol polyprotein (Human immunodeficiency virus type 1 group M subtype B (isolate …; 65,000 compounds, 1.9% hits; RT-RNase H RNA/DNA duplex cleavage; inhibition, % at 10 µM; in the data active = inhibition above about 50%
HIV RNase H inh-2: HIV-1 RT RNase H inhibitors, retest, confirmation, biochemical | inhibition, % at 10 µM | Recombinant RT RNase H, fluorescent RNA/DNA duplex cleavage | shares compounds with HIV RNase H inh-1 | 1,000 compounds, 39% hits | AID 651, 2007; in the data active = inhibition above about 48%; inconclusive = no clear call, values can overlap the other calls
Numbers without * were called inactive; ? = inconclusive.

SMILES	HIV RNase H inh-1	others
CCC(NC(=O)NCc1cccnc1)(C(F)(F)F)C(F)(F)F	2
Cc1ccccc1Cn1ccc(NC(=O)c2cc3nc(-c4ccco4)cc(C(F)(F)F)n3n2)n1	19
CCOC(=O)C1=C(C)NC(=O)NC1c1ccc2c(c1)OCCO2 (stereo not given)	-17
Cc1cc(C(N)=O)c2cc(Br)ccc2n1	2
COC(=O)c1cc2nc(-c3ccc(OC)cc3)cc(C(F)(F)F)n2n1	4
N#CC1=C(N)SC(N)=C(C#N)C1Cc1ccccc1	35
Cc1cc(O)c(C(C)C)cc1NS(=O)(=O)c1ccccc1	17
CN1CCc2nc(SCC(=O)Nc3ccc(F)cc3)c(C#N)cc2C1	11
CCCC1COC(Cn2cncn2)(c2ccc(C)cc2)O1 (stereo not given)	-11
Cc1cc(C(=O)Nc2sc3c(c2C#N)CCCCC3)cs1	21
CCN(CCCNC(=O)CCc1nc(-c2ccc(OC)cc2)no1)c1cccc(C)c1	-5
COc1ccc(S(=O)(=O)Nc2cc(C(C)C)c(O)cc2C)cc1	-6
CCOc1ccc(-c2nn3c(-c4ccccc4)nnc3s2)cc1	87*	HIV RNase H inh-2=17
Nc1ccc2nc(-c3ccc(Cl)cc3)[nH]c2c1	3
c1c2c(cc3sc(N4CCCCC4)nc13)OCO2	9
Cc1ccccc1-c1nn2c(-c3ccccc3)nnc2s1	-26
CCOC(=O)N1CC=C2C(C#N)=C(N)C(C#N)(C#N)[C@H](c3ccc(OC(C)C)c(OCC)c3)[C@H]2C1	89*	HIV RNase H inh-2=76*
COC(=O)c1ccc2c(=O)n(Cc3ccco3)c(SCC(=O)Nc3ccccc3Cl)nc2c1	86*	HIV RNase H inh-2=67*
COC(=O)c1sc(N2C(=O)c3oc4ccccc4c(=O)c3C2c2cccs2)nc1C (stereo not given)	93*	HIV RNase H inh-2=57*
CC(C)OC(=O)c1cccnc1SCc1cc(=O)n2ccccc2n1	-18
Cc1cc(NC(=O)CSc2nnc3c4c(C)c(C)sc4ncn23)no1	-11
O=C(CSc1nnc2c(Cl)cc(C(F)(F)F)cn12)Nc1ccc2c(c1)OCO2	-6
CCOC(=O)C1CCCN(C(=O)c2cc3c(=O)n4cccc(C)c4nc3n2C)C1 (stereo not given)	-8
CCc1cc2c(C)cc(=O)oc2cc1OC(=O)C1CCCN1C(=O)OC(C)(C)C (stereo not given)	-27
Clc1ccc(-c2nnc3sc(-c4ccccn4)nn23)cc1	-8
SMILES	HIV RNase H inh-1	others
Fc1ccc(N2CCN(C(c3cccs3)c3nnnn3C3CCCC3)CC2)cc1 (stereo not given)	2
Cc1nn(-c2ccccc2)c2sc(C(=O)OCC(=O)N3CCCCC3)cc12	-10
CC(SCC(=O)Nc1ccc(S(=O)(=O)N2CCCCC2)cc1)C(=O)O (stereo not given)	-3
Cc1ccc(-n2c(CSc3nc(C)cc(C)n3)nnc2SCC(=O)NCc2ccco2)cc1	0
CN(C/C(O)=C(\C#N)c1ccccc1)C1CCCCC1	-5
N#Cc1ccc(-c2cccnc2)nc1SCC(=O)Nc1sc2c(c1C#N)CCC2	90*	HIV RNase H inh-2=42
c1ccc(-c2csc(N3CCCCCC3)n2)cc1	-8
COc1ccc(Cl)cc1NC(=O)CSc1nncn1-c1cccnc1	-16
COc1ccc(NC(=O)c2cc(-c3ccc(OC)c(OC)c3)on2)cc1OC	81*	HIV RNase H inh-2=32
O=S(=O)(c1ccc(S(=O)(=O)N2CCN(C/C=C/c3ccccc3)CC2)cc1)N1CCCC1	59*	HIV RNase H inh-2=56*
Cc1ccccc1NC(=O)CSc1nc2c(c(-c3ccco3)c1C#N)CCCC2	59*	HIV RNase H inh-2=73*
COc1ccc(N2CSC3=C(C#N)C(c4cc(OC)ccc4OC)CC(=O)N3C2)c(OC)c1 (stereo not given)	86*	HIV RNase H inh-2=67*
Cc1nc2sc3c(c2c(=O)[nH]1)CCC3	-8
CN1C(=O)c2cccc(NC(=O)Cc3ccccc3)c2C1=O	-30
COc1ccc(CCNC(=O)c2cc(-c3cc(C)c(C)cc3O)n[nH]2)cc1OC	7
CCOc1cc2[nH]c(=O)n(CC3CCC(C(=O)NCCCOC)CC3)c(=O)c2cc1OCC (stereo not given)	0
C=CCn1sc(N)c(C(=O)OCC)c1=S	-3
COc1ccc(N2C(=O)C(Cl)=C(N3CCN(Cc4ccccc4)CC3)C2=O)cc1	90*	HIV RNase H inh-2=24
Cc1ccc(C)c(-n2c(SCC(=O)NCC3CCCO3)nnc2-c2ccoc2C)c1 (stereo not given)	-3
Cc1occc1-c1nnc(SCC(=O)NCC2CCCO2)n1C (stereo not given)	1
OCc1nc2ccccc2n1CC(O)Cn1ccc2ccccc21 (stereo not given)	-9
CCOC(=O)Nc1oc2ccccc2c(=O)c1CN1CCOCC1	-29
C=CCOc1nc(N2CCCC2)nc(N2CCCC2)n1	-43
CCOC(=O)c1c(-c2cccs2)csc1NC(=O)c1ccco1	28
CC(=O)Nc1cccc(NC(=O)c2sc3ncn(CC(=O)N4CCCCC4)c(=O)c3c2C)c1	-21
SMILES	HIV RNase H inh-1	others
COc1ccc(C(=O)Nc2ccccc2C(=O)NC(C(=O)NCc2ccco2)C(C)C)cc1 (stereo not given)	82*	HIV RNase H inh-2=7
Cc1ccc(Cn2nc(C)c(NC(=O)c3cc(-c4ccco4)on3)c2C)cc1	-3
COc1cc(OC)c(C2C(C#N)=C(N)OC3=C2C(=O)CC(C)C3)cc1OC (stereo not given)	3
Clc1ccccc1-c1nnc2sc(-c3ccncc3)nn12	-63
Cc1cc(-c2nc3c4c5c(sc4[nH]c(=O)n3n2)CCC5)c(C)o1	81*	HIV RNase H inh-2=?
CC(C)[C@@]1(NC(=O)[C@@H]2C=C3c4cccc5[nH]cc(c45)C[C@H]3N(C)C2)O[C@@]2(O)[C@@H]3CCCN3C(=O)[C@H](Cc3ccccc3)N2C1=O	55*
COc1ccc(CCNS(=O)(=O)c2ccc3c(c2)OCCO3)cc1OC	-20
O=C(O)C1Sc2[nH]c(=O)sc2C2c3cc(Cl)ccc3OC(=O)C12 (stereo not given)	72*	HIV RNase H inh-2=20
CC(=O)Oc1cc2oc(=O)c3c(c2cc1Cl)CCC3	-12
CCC(C)Sc1nc2c(c(=O)[nH]c(=O)n2C)n1Cc1ccc(Cl)cc1 (stereo not given)	15
COc1ccc(-c2ccc(SCC(=O)N3CCCC3)nn2)cc1OC	90*	HIV RNase H inh-2=6
CC(C)(C)n1nnnc1C(c1cc2cc3c(cc2[nH]c1=O)OCCO3)N1CCSCC1 (stereo not given)	4
C/C=C/Cn1c(SCCCc2ccccc2)nc2c1c(=O)[nH]c(=O)n2C	-14
Cc1ccc(-c2nnn(CC(=O)NCCc3ccc4c(c3)OCO4)n2)o1	-8
COc1ccc2nc(S(=O)Cc3ncc(C)c(OC)c3C)[nH]c2c1 (stereo not given)	76*	HIV RNase H inh-2=18
Cc1cc(O)c(-c2n[nH]c3c2C(c2cccc(O)c2)N(Cc2cccnc2)C3=O)cc1Cl (stereo not given)	9
O=S(=O)(c1ccccc1)N1CCN(S(=O)(=O)c2ccccc2)C1	-9
CC(CN1CCCC1)OC(=O)COc1ccccc1 (stereo not given)	-15
Cc1c(NC(=O)CCc2ccc(S(=O)(=O)N3CCOCC3)cc2)c(=O)n(-c2ccccc2)n1C	2
CC(=O)Nc1nnc(S(N)(=O)=O)s1	-7
CCOc1ccc(CN2CCNC(=O)C2CC(=O)OC)cc1 (stereo not given)	3
COC(=O)n1ccc(C(=O)Nc2ccccc2F)n1	-14
COC(=O)C1C2C=CC3(CN(Cc4ccco4)C(=O)C13)O2 (stereo not given)	-2
Oc1ccccc1NCC(O)Cn1ccc2ccccc21 (stereo not given)	78*	HIV RNase H inh-2=29
